We go through seven compounds from the supplement of paper PMC11732987, “Enantioselective OTUD7B fragment discovery through chemoproteomics screening and high-throughput optimisation” (Communications Chemistry, 2025).

Unmarked numbers belong to inactive results.

What all share (test): log2 ratio of Biotin-Ahx-Ub-VS probe labelling (fragment/DMSO); higher = less target engagement (more negative = stronger competition), active = hit call of the paper (q ≤ 0.05, log2 ratio ≤ -1)
Holding throughout (settings): compound concentration: 200 uM; treatment time: 3 h

The target in one assay is T1, ALG13 (UniProt Q9NP73).
T1 sequence (whole entry): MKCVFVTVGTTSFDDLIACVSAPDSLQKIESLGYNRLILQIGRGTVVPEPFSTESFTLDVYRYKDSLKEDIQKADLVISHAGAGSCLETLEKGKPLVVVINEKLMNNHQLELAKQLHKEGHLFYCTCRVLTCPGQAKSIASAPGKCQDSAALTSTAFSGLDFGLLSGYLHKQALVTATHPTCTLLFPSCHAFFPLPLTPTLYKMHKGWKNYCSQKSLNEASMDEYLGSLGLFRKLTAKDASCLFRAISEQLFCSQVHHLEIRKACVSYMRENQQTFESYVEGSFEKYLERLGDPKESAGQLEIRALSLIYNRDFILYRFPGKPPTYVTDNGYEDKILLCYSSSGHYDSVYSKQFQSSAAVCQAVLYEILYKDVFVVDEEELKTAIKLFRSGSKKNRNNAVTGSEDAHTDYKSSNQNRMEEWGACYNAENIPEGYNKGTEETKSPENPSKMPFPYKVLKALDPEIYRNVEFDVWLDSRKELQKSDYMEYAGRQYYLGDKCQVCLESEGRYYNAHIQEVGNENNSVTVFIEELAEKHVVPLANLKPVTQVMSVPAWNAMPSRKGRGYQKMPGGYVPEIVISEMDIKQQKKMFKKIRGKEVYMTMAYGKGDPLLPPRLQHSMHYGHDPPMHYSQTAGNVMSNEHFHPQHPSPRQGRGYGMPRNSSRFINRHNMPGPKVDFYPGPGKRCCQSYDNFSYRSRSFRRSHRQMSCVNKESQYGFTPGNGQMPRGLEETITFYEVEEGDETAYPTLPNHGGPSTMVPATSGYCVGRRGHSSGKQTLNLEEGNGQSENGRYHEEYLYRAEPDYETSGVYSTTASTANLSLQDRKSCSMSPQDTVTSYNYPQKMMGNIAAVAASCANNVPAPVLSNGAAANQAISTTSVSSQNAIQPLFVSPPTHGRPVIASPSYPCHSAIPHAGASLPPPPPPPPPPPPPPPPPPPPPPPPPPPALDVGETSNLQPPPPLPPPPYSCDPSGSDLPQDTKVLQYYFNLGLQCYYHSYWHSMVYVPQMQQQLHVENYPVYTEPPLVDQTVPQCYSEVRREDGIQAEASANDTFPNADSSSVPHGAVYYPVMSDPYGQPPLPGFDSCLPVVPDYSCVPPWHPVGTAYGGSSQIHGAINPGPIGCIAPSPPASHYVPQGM
The procedure, abridged: (§1)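 Triplicate samples of HEK293T lysate, 495 µg each, received fragment at 200 µM or vehicle for 3 h, followed by Biotin-Ahx-Ub-VS (0.5 µM final) for 1 h. After NeutrAvidin enrichment of labelled DUBs and LysC/trypsin digestion, peptides were run by diaPASEF LC-MS/MS. The values are average log2 fragment/vehicle ratios from global-median-normalised Spectronaut label-free quantities, tested by unpaired t-test on proteins having ≥2 unique peptides.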

The target of the next assay is ATXN3 (UniProt P54252). The procedure, abridged:
as §1

The target in the next assay is T2, BAP1 (UniProt Q92560).
T2 sequence (whole entry): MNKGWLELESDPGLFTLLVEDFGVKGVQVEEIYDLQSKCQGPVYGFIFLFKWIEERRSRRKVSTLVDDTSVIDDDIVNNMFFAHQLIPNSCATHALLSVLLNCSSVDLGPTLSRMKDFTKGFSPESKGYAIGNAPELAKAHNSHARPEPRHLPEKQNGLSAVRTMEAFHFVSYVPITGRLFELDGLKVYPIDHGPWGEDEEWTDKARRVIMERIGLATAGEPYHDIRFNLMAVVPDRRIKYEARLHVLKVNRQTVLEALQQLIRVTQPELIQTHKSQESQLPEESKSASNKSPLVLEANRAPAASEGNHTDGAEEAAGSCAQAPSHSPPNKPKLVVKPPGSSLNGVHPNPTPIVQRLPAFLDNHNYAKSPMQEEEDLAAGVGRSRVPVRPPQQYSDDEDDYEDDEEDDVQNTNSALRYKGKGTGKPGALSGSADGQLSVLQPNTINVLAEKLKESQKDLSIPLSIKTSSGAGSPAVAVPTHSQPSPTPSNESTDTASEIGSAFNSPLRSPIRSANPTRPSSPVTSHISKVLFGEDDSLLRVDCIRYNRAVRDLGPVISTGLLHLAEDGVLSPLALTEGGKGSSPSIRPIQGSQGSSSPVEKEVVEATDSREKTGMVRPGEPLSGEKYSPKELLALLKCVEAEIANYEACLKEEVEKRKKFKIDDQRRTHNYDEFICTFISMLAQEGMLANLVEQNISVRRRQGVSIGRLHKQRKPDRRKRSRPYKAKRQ
The procedure, abridged:
as §1

A further assay concerns the target EIF3F (UniProt O00303). The procedure, abridged: as §1
Another assay deals with EIF3H (UniProt O15372). The procedure, abridged:
as §1

In the next assay the target is T3, FAM105A (UniProt Q9NUU6).
T3 sequence (whole entry): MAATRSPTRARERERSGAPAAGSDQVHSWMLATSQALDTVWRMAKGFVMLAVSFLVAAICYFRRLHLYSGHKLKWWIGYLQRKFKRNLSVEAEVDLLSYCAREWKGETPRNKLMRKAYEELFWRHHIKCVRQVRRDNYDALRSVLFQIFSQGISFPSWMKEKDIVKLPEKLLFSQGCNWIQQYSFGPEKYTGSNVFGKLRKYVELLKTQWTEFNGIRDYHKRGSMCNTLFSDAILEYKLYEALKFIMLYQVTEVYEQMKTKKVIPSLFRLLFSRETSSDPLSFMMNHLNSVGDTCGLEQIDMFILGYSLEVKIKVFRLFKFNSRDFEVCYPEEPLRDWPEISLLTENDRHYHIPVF
In a few lines:
as §1

A further assay concerns the target OTUB1 (UniProt Q96FW1). The procedure, abridged: as §1
A further assay concerns the target T4, OTUD4 (UniProt Q01804).
T4 sequence (whole entry): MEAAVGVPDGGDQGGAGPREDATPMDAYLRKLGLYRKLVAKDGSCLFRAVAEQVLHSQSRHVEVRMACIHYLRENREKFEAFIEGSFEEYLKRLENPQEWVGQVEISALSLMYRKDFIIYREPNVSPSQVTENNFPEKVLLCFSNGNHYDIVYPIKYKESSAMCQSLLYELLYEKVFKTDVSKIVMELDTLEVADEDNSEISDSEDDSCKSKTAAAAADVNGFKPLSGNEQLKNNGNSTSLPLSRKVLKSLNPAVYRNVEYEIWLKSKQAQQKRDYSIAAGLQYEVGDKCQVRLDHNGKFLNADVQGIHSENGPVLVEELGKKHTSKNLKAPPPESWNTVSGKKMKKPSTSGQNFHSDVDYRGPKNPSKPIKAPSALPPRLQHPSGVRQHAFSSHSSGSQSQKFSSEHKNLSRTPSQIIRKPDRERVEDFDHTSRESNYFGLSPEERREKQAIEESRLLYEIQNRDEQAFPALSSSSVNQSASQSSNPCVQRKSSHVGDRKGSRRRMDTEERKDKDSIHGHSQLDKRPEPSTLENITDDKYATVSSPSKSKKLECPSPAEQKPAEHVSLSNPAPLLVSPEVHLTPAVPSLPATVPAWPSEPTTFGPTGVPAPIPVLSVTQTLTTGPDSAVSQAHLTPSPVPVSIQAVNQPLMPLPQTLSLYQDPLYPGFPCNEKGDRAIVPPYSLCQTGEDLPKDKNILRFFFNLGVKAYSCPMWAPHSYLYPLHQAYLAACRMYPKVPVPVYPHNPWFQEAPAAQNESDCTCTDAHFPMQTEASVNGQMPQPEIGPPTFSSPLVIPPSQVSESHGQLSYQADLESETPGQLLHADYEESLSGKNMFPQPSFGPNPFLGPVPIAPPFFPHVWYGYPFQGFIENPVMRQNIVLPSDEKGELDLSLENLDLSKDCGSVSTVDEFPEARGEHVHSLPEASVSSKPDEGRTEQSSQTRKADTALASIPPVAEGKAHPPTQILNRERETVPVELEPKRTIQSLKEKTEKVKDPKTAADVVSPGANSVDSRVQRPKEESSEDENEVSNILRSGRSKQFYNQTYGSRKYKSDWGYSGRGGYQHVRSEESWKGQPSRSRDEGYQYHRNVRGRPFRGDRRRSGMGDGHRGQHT
The procedure, abridged:
as §1

A further assay has as its target T5, OTUD5 (UniProt Q96G74).
T5 sequence (whole entry): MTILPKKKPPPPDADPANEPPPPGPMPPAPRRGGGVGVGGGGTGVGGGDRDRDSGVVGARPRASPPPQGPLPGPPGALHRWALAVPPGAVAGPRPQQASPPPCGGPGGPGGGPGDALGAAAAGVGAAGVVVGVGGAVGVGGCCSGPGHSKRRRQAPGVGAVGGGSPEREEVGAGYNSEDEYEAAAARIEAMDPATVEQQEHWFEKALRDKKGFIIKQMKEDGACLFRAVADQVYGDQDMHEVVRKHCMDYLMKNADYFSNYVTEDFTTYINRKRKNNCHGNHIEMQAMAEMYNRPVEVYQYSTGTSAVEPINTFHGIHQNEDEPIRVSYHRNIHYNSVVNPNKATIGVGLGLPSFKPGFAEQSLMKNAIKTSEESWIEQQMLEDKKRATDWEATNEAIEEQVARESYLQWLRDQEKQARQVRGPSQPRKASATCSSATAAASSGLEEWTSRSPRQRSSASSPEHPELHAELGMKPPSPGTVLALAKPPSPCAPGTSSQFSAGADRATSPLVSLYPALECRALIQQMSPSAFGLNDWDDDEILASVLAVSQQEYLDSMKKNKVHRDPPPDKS
In a few lines: as §1

Sequence of ATXN3 (P54252 whole entry): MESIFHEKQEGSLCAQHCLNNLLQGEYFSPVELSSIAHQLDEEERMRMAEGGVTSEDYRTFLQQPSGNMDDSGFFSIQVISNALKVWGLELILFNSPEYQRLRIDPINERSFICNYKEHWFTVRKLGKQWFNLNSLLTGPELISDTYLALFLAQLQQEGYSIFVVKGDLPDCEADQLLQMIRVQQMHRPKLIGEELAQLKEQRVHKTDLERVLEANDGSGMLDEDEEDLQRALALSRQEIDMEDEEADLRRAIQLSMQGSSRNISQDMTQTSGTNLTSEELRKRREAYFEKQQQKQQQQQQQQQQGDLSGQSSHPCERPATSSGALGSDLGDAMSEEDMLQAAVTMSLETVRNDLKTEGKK
Sequence of OTUB1 (Q96FW1 whole entry): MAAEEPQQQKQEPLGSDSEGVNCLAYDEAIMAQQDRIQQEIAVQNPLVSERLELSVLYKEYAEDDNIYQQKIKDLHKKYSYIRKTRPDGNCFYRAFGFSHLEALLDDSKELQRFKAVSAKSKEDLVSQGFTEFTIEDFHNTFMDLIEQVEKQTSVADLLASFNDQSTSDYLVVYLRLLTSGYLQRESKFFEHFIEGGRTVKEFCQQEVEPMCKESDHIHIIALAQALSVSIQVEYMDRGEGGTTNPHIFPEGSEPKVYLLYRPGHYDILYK
Sequence of EIF3F (O00303 whole entry): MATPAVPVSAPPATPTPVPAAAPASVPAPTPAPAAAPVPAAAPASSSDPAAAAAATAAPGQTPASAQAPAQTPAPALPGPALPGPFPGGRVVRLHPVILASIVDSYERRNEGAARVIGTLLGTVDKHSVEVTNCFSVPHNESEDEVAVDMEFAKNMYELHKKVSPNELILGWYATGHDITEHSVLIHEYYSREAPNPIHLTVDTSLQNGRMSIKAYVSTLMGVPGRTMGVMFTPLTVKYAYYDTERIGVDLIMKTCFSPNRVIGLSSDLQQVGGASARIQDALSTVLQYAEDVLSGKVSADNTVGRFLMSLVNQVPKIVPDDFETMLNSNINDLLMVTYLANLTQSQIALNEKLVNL
Sequence of EIF3H (O15372 whole entry): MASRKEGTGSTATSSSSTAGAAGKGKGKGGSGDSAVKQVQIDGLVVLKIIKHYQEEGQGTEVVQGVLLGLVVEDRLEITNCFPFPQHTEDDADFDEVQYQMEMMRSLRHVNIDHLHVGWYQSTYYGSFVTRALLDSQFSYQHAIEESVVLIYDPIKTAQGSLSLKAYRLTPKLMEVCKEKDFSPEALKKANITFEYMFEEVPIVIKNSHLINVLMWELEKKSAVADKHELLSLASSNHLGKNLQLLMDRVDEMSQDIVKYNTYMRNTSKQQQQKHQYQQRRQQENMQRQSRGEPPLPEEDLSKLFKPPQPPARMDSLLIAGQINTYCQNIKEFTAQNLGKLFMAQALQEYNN

Consider `O=C(CCl)Nc1ccc2c(c1)OC(F)(F)O2`, for which the “log2 ratio of Biotin-Ahx-Ub-VS probe labelling” value (“log2 ratio” below) in the assay with ALG13 was 0.0874; in the assay with ATXN3, -0.411; with BAP1 it was -1.92 (active); in the assay with EIF3F, -0.0462; in the assay with EIF3H it was 0.0852; in the assay with FAM105A, -0.278. Further, the “log2 ratio” value with OTUB1 was 0.13; in the assay with OTUD4, -0.422; in the assay with OTUD5, -0.515.
As for `O=C(O)C1Cc2ccccc2CN1C(=O)CCl` (stereo not drawn), the “log2 ratio” value is 0.144 with ALG13; -0.269 with ATXN3; -0.657 in the assay with BAP1; -0.182 with EIF3F; -0.0826 in the assay with EIF3H; 0.395 with FAM105A. For the same compound, the “log2 ratio” value with OTUB1 is -0.323; in the assay with OTUD4, -0.404; with OTUD5, -0.562.
For `C#Cc1cccc(NC(=O)CCl)c1`, the “log2 ratio” value in the assay with ALG13 is -0.0771; with ATXN3 it was -0.239; with BAP1 it was -3.08 (active); with EIF3F, -0.206; in the assay with EIF3H, 0.0977; in the assay with FAM105A, 0.233. For the same compound, the figures for the “log2 ratio” value in the assay with OTUB1, in the assay with OTUD4 and with OTUD5 were -0.135, -0.211 and -0.288, respectively.
Regarding `O=C(CCl)NCC1(c2ccccc2)CC1`, the “log2 ratio” value is -1.4 (active) with ALG13; 0.0359 with ATXN3; -1.15 (active) with BAP1; -0.053 with EIF3F; 0.176 with EIF3H; -0.0439 in the assay with FAM105A. In addition, the “log2 ratio” value with OTUB1 was 0.0757; in the assay with OTUD4, -0.368; in the assay with OTUD5, -0.335.
As to `CN(CCC(O)c1ccc(Br)cc1)C(=O)CCl` (stereo not drawn), the “log2 ratio” value was -0.222 with ALG13; -0.473 with ATXN3; -2.04 (active) with BAP1; -0.372 with EIF3F; 0.178 with EIF3H; 0.138 with FAM105A. In addition, the “log2 ratio” value with OTUB1 was -0.231; with OTUD4, -0.192; with OTUD5 it was -0.354.
On to `CNC(=O)Cn1cc(NC(=O)CCl)cn1`, for which the “log2 ratio” value with ALG13 is -0.433; with ATXN3, -0.517; with BAP1, -1.67 (active); with EIF3F it was -0.308; with EIF3H it was 0.0304; in the assay with FAM105A, -0.125. Further, the “log2 ratio” value with OTUB1 was -0.0242; with OTUD4 it was -0.305; in the assay with OTUD5 it was -0.468.
For the compound `CN(C)C(=O)c1ccc(CNC(=O)CCl)cc1`, the “log2 ratio” value with ALG13 is 0.104; with ATXN3 it was -0.0706; with BAP1, -2.84 (active); in the assay with EIF3F, 0.137; with EIF3H, 0.092; with FAM105A, 0.248. Besides, the “log2 ratio” value in the assay with OTUB1 was -0.0918; with OTUD4, -0.365; with OTUD5 it was -0.146.
